{"source": "the supplement of paper PMC6555819", "data": [{"test_system": "LXRa homodimer (NR concentration 270 nM)", "assay": "PBM binding z-score (relative to random genomic background probes); higher = stronger binding; sequences stand for … in GC…GCGATTGACAGCGTAGAATGAAGG", "in_short": "(§1)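 Antibodies against each partner of ligand-free nuclear receptor dimers (one per run) detected binding on custom Agilent 4×180K protein-binding microarrays after 1 h incubation. The double-stranded probes had 34-nt variable regions carrying direct-repeat seeds, single-nucleotide variants, half-site ablations and random human genomic background sequences. Binding z-scores, from regression-normalized fluorescence, use the random background probes as reference.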", "values": [{"sequence": "TTACCAACGTGAAAGGTCGTTGATGCACGCCTTG", "PBM binding z-score": 0.436}, {"sequence": "CCTACTGCGCCACGAAAGGTCATTGATTCAGTGA", "PBM binding z-score": 5.64}, {"sequence": "TCATATAGGTAAACGTGAAAGTCGAACGATATGA", "PBM binding z-score": -0.204}, {"sequence": "GGAACGAGGGCAAAGTTGATAGCATCTGTCGACG", "PBM binding z-score": -0.231}, {"sequence": "CCTAGCAGGCCAATCTGGGTGACTCAAGGCTTGA", "PBM binding z-score": -0.891}, {"sequence": "TCTGCTGGGTCAGTTGGTCAGCTAACGAGCTGCC", "PBM binding z-score": -1.01}, {"sequence": "CCTACTAGGTCATGGTCAGCTAATCTACAGTATG", "PBM binding z-score": 0.658}, {"sequence": "TCTGTTAGTTGAAGGGCAACCGACGAGTCCGTTT", "PBM binding z-score": 0.374}, {"sequence": "TCGGCTAGGTCAACGATGGTCAGCTAATCTGCTA", "PBM binding z-score": -0.307}, {"sequence": "AGAATGAGGTTAATAAGATCAGGGAATTGCGGTC", "PBM binding z-score": 0.213}, {"sequence": "AGAACGAGGGCAATGAGTTGATAGTACGGGTGGC", "PBM binding z-score": -0.524}, {"sequence": "AGTCAAAGTTCATCTAGGGAACGTAAGATATGCT", "PBM binding z-score": 4.72}, {"sequence": "ATAACGAGGGCACGCTGAGTTGATAGCAGAGTAG", "PBM binding z-score": -0.0272}, {"sequence": "ATCTGTAGGTAACCAAGTTCAGTGAATGCCGAAC", "PBM binding z-score": 0.477}, {"sequence": "AGAACGAGGGCACGCTGAGTTGAGAGCAGAGTAG", "PBM binding z-score": -0.514}, {"sequence": "CTCGAAAGGTCGTGCTGAGGTGAGTATACCAAAC", "PBM binding z-score": 0.000478}, {"sequence": "CAAACTAGGTCCAGAGGTCAAAGTCCGCTTCCCG", "PBM binding z-score": 5.71}, {"sequence": "CGTCCAAGGTCAAAGGTCAGTGACGAGATGACGG", "PBM binding z-score": 3.55}, {"sequence": "GGAACGAGGGCAAAGTTGATAGAATCTGTCGACG", "PBM binding z-score": -0.584}, {"sequence": "TCTTGTAGATCAATAGAGGATAAGAAAGTGCGCT", "PBM binding z-score": -0.0873}, {"sequence": "CGAACCAGGTCAAGGACAGTGAATCTCCGCACGC", "PBM binding z-score": 0.32}, {"sequence": "CCGGCTAGGTCATGGTCAGCTAATCTACAGTATG", "PBM binding z-score": 0.191}, {"sequence": "ATACCAAGGTGCTCGTGAGGTCGTTGATACTAAC", "PBM binding z-score": 0.19}, {"sequence": "CCAACTAGGTCAAGGACAGTGAATCTCCGCACGC", "PBM binding z-score": 0.634}, {"sequence": "GTAACGAGGGCAAGTTGATAGCAGAGTTTGATGG", "PBM binding z-score": -0.256}, {"sequence": "TCTGCTAGGTCAGTTGGACAGCTAACGAGCTGCC", "PBM binding z-score": -0.846}, {"sequence": "AGTCAAAGCTCAGGACGAGGTAACGTAAAGCACG", "PBM binding z-score": -0.393}, {"sequence": "ACGTACGGGTCAACGAGGTTATAGCACGCGTATA", "PBM binding z-score": 0.327}, {"sequence": "CCTTACGGGTCACTGACAGGTTAGAGCATTTGGA", "PBM binding z-score": 0.227}, {"sequence": "CGAACTAGGTCATCCAGGACAGTCAATACATTGA", "PBM binding z-score": 0.817}, {"sequence": "CAAACTAGGCCAAAGGTCAAAGTCGAGCCAACCA", "PBM binding z-score": 4.2}, {"sequence": "CGTCCAAGGTCAATGTCAGTGAAAGAGACTCGAA", "PBM binding z-score": 0.641}, {"sequence": "TCTATTACTTGAAGGGCAACCGACGAGTCCGTTT", "PBM binding z-score": 0.425}, {"sequence": "TCTTGTAGATCAACAGGAGGTTAAGAACGATCGA", "PBM binding z-score": 0.191}, {"sequence": "TCATATAGGTAAATGCTAGGTGAAAGTCCGATCT", "PBM binding z-score": 0.256}, {"sequence": "TCTAGTTGGTCACGGAGGTCACACAAGACGGGTA", "PBM binding z-score": 2.41}, {"sequence": "CGAACTAGGTCATCCAAGACAGTGAATACATTGA", "PBM binding z-score": 0.551}, {"sequence": "TCTTATAGATCAACAGGAGGTTAAGAAAGATCGA", "PBM binding z-score": 0.457}, {"sequence": "CGAACTAGGTCAGAACAGGAAAGTGAAGGATGAT", "PBM binding z-score": -0.258}, {"sequence": "ATATGTAGGTTATCGCGTCATTCAGTTTGCGCAT", "PBM binding z-score": 0.372}]}, {"test_system": "LXRb:RXRa (NR concentration 270 nM, RXRa partner concentration 90 nM)", "assay": "PBM binding z-score (relative to random genomic background probes); higher = stronger binding; sequences stand for … in GC…GCGATTGACAGCGTAGAATGAAGG", "in_short": "as §1", "values": [{"sequence": "TTACCAACGTGAAAGGTCGTTGATGCACGCCTTG", "PBM binding z-score": 1.66}, {"sequence": "CCTACTGCGCCACGAAAGGTCATTGATTCAGTGA", "PBM binding z-score": 4.54}, {"sequence": "TCATATAGGTAAACGTGAAAGTCGAACGATATGA", "PBM binding z-score": 0.164}, {"sequence": "GGAACGAGGGCAAAGTTGATAGCATCTGTCGACG", "PBM binding z-score": 1.07}, {"sequence": "CCTAGCAGGCCAATCTGGGTGACTCAAGGCTTGA", "PBM binding z-score": -0.476}, {"sequence": "TCTGCTGGGTCAGTTGGTCAGCTAACGAGCTGCC", "PBM binding z-score": 0.206}, {"sequence": "CCTACTAGGTCATGGTCAGCTAATCTACAGTATG", "PBM binding z-score": 2.06}, {"sequence": "TCTGTTAGTTGAAGGGCAACCGACGAGTCCGTTT", "PBM binding z-score": 0.639}, {"sequence": "TCGGCTAGGTCAACGATGGTCAGCTAATCTGCTA", "PBM binding z-score": 1.72}, {"sequence": "AGAATGAGGTTAATAAGATCAGGGAATTGCGGTC", "PBM binding z-score": 1.24}, {"sequence": "AGAACGAGGGCAATGAGTTGATAGTACGGGTGGC", "PBM binding z-score": -0.18}, {"sequence": "AGTCAAAGTTCATCTAGGGAACGTAAGATATGCT", "PBM binding z-score": 3.68}, {"sequence": "ATAACGAGGGCACGCTGAGTTGATAGCAGAGTAG", "PBM binding z-score": 0.34}, {"sequence": "ATCTGTAGGTAACCAAGTTCAGTGAATGCCGAAC", "PBM binding z-score": 0.549}, {"sequence": "AGAACGAGGGCACGCTGAGTTGAGAGCAGAGTAG", "PBM binding z-score": 0.188}, {"sequence": "CTCGAAAGGTCGTGCTGAGGTGAGTATACCAAAC", "PBM binding z-score": 3.31}, {"sequence": "CAAACTAGGTCCAGAGGTCAAAGTCCGCTTCCCG", "PBM binding z-score": 5.03}, {"sequence": "CGTCCAAGGTCAAAGGTCAGTGACGAGATGACGG", "PBM binding z-score": 6.4}, {"sequence": "GGAACGAGGGCAAAGTTGATAGAATCTGTCGACG", "PBM binding z-score": 1.01}, {"sequence": "TCTTGTAGATCAATAGAGGATAAGAAAGTGCGCT", "PBM binding z-score": -0.13}, {"sequence": "CGAACCAGGTCAAGGACAGTGAATCTCCGCACGC", "PBM binding z-score": 2.36}, {"sequence": "CCGGCTAGGTCATGGTCAGCTAATCTACAGTATG", "PBM binding z-score": 1.89}, {"sequence": "ATACCAAGGTGCTCGTGAGGTCGTTGATACTAAC", "PBM binding z-score": 0.834}, {"sequence": "CCAACTAGGTCAAGGACAGTGAATCTCCGCACGC", "PBM binding z-score": 1.47}, {"sequence": "GTAACGAGGGCAAGTTGATAGCAGAGTTTGATGG", "PBM binding z-score": 0.49}, {"sequence": "TCTGCTAGGTCAGTTGGACAGCTAACGAGCTGCC", "PBM binding z-score": -0.0468}, {"sequence": "AGTCAAAGCTCAGGACGAGGTAACGTAAAGCACG", "PBM binding z-score": -0.561}, {"sequence": "ACGTACGGGTCAACGAGGTTATAGCACGCGTATA", "PBM binding z-score": 4.27}, {"sequence": "CCTTACGGGTCACTGACAGGTTAGAGCATTTGGA", "PBM binding z-score": 3.04}, {"sequence": "CGAACTAGGTCATCCAGGACAGTCAATACATTGA", "PBM binding z-score": 2.43}, {"sequence": "CAAACTAGGCCAAAGGTCAAAGTCGAGCCAACCA", "PBM binding z-score": 5.75}, {"sequence": "CGTCCAAGGTCAATGTCAGTGAAAGAGACTCGAA", "PBM binding z-score": 3.88}, {"sequence": "TCTATTACTTGAAGGGCAACCGACGAGTCCGTTT", "PBM binding z-score": 1.19}, {"sequence": "TCTTGTAGATCAACAGGAGGTTAAGAACGATCGA", "PBM binding z-score": 0.748}, {"sequence": "TCATATAGGTAAATGCTAGGTGAAAGTCCGATCT", "PBM binding z-score": 0.834}, {"sequence": "TCTAGTTGGTCACGGAGGTCACACAAGACGGGTA", "PBM binding z-score": 3.46}, {"sequence": "CGAACTAGGTCATCCAAGACAGTGAATACATTGA", "PBM binding z-score": 2.26}, {"sequence": "TCTTATAGATCAACAGGAGGTTAAGAAAGATCGA", "PBM binding z-score": 1.36}, {"sequence": "CGAACTAGGTCAGAACAGGAAAGTGAAGGATGAT", "PBM binding z-score": 0.38}, {"sequence": "ATATGTAGGTTATCGCGTCATTCAGTTTGCGCAT", "PBM binding z-score": 1.1}]}]}
